Reference: PubChem BioAssay (EPA / NIEHS)
Values joined by “and” are separate entries in the source; they are usually repeats but may differ in a detail not shown here. Equal entries are not always repeated. Results filed as inconclusive are left out. The source holds several records for some structures; these can differ, active in one and inactive in another. Active and inactive are the calls of the source. The calls were made as follows: active = hit-call score of the fitted dose curve at least 0.9, where 1 is the maximum; inconclusive = response in the unintended direction; inactive = score below 0.9.

Target: human CYP2C9, CYP2C9 (gene 1559) (UniProt P11712)
Sequence (P11712 whole entry, looked up): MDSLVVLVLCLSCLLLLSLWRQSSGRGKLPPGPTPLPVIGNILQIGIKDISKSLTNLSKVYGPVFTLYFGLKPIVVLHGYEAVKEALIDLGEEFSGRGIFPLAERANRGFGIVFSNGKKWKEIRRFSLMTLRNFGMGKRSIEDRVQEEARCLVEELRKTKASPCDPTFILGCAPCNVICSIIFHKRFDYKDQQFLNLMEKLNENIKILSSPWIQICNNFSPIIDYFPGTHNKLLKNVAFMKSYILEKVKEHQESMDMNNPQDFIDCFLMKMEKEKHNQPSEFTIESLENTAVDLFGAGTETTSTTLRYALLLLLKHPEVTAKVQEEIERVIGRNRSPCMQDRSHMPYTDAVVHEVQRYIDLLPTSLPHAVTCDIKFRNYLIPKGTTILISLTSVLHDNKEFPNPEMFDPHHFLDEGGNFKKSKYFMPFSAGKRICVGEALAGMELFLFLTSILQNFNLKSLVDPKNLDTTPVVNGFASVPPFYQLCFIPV
Assay: NVS_ADME_hCYP2C9: NovaScreen (NVS) CYP450-related Enzyme Activity (ADME) Assay for human CYP2C9 (AID 2283108)
Protocol: NVS_ADME_hCYP2C9 is a biochemical, single-readout assay that uses extracted gene-proteins from SF9 in a cell-free assay. Measurements were taken 0.75 hour after chemical dosing in a 96-well plate.NVS_ADME_hCYP2C9 is one of one assay component(s) measured or calculated from the NVS_ADME_hCYP2C9 assay. It is designed to make measurements of enzyme activity, a form of enzyme reporter, as detected with fluorescence intensity signals by Fluorescence technology.Data from the assay component NVS_ADME_hCYP2C9 was analyzed into 1 assay endpoint. This assay endpoint, NVS_ADME_hCYP2C9, was analyzed in the positive analysis fitting direction relative to Acetonitrile as the negative control and baseline of activity. Using a type of enzyme reporter, loss-of-signal activity can be used to understand changes in the enzymatic activity as they relate to the gene CYP2C9. Furthermore, this assay endpoint can be referred to as a primary readout, because this assay has produced multiple assay endpoints where this one serves a enzymatic activity function. To generalize the intended target to other relatable targets, this assay endpoint is annotated to the cyp intended target family, where the subfamily is xenobiotic metabolism.
Binding assays used specific radioligands (tritiated, iodinated) with non-radioactive competitive displacement ligands in agonist or antagonist protocols (as indicated) and various reference compounds and inhibitors to titrate specific binding to receptors and transporters. Most enzyme assays (CYPs, kinases, phosphatases, proteases, HDACs) used recombinant protein and specific substrates (fluorescence mostly, some colorimetric and radioactive) and inhibitors, followed by a biochemical separation of substrate and product. All assays for the biochemical HTS were initially run in duplicate at a single concentration (10 uM for CYP450 assays and 25 uM for all others). […] Each assay was run with positive and negative controls, and concurrent controls on every plate. The follow-up (secondary) screen tested active chemical-pairs in concentration series, as well as a few additional assays not tested in the primary screen, some selected negative inactives, and several cases re-run in the concentration series for confirmatory purposes.

| Compound | AC50 | outcome |
| --- | --- | --- |
| CC(C)(c1ccc(O)cc1)c1ccc(O)cc1 | 5.49 µM (active) [middle of 4 runs] |  |
| CC(=O)[C@H]1CC[C@H]2[C@@H]3CCC4=CC(=O)CC[C@]4(C)[C@H]3CC[C@]12C | 7.34 µM (active) | inactive |
| CC(C)(C)[C@@H](O)[C@@H](Cc1ccc(Cl)cc1)n1cncn1 | 6.81 µM (active) |  |
| S=C(S)NCCNC(=S)S.[Mn+2].[S-]C([S-])=NCCN=C([S-])[S-].[Zn+2] | 1.63 µM (active) and 1.92 µM (active) and 4.37 µM (active) |  |
| Oc1ccc(C(c2ccc(O)cc2)C(Cl)(Cl)Cl)cc1 | 2.08 µM (active) |  |
| CCCCCCC(C)OC(=O)COc1nc(F)c(Cl)c(N)c1Cl (stereo not given) |  | inactive |
| S=C([S-])NCCNC(=S)[S-].[Mn+2] | 10 µM (active) |  |
| C=CCOC(Cn1ccnc1)c1ccc(Cl)cc1Cl (stereo not given) | 0.379 µM (active) |  |
| CCCCC(CC)COC(=O)c1ccccc1C(=O)O (stereo not given) | 5.35 µM (active) |  |
| N#CSCSc1nc2ccccc2s1 | 1.77 µM (active) and 5.62 µM (active) |  |
| CCCCCOC(=O)COc1cc(N2C(=O)C3=C(CCCC3)C2=O)c(F)cc1Cl |  | inactive |
| CCCCOCCOCCOCc1cc2c(cc1CCC)OCO2 | 4.31 µM (active) |  |
| CCOC(=O)NCCOc1ccc(Oc2ccccc2)cc1 | 10 µM (active) |  |
| COC(=O)c1c(Cl)nn(C)c1S(=O)(=O)NC(=O)Nc1nc(OC)cc(OC)n1 | 2.89 µM (active) |  |
